# Experimental data from PubChem BioAssay (Tox21).
# Records with an inconclusive call do not appear. Entries that show only a call come without a potency. A number with no mark means an inactive call. Activity calls are given as the source filed them. Unless noted, calls come from the whole dose curve; as a rule, active = well fitted curve in the direction sought with a large enough effect in the repeat runs; inconclusive = weak or mixed curves; inactive = no such curve, though single readings can be large; an effect the other way counts as inactive or inconclusive.
# Key:
# [1] = qHTS assay to identify small molecule agonists of the vitamin D receptor (VDR) signaling pathway - cell viability counter screen (AID 743224); note: nearly all actives have a fitted effect of over 50% in size; note: potency is the fitted concentration of half-maximal effect; for activity change, negative = cytotoxicity: series mostly up to about 63 µM
# Summary of the method: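 Compounds were pin-transferred onto VDR-bla cells plated 4 h earlier; following 16 h incubation at 37C, cell viability was quantified by CellTiter-Glo luminescence after 30 min at room temperature.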
# [2] = qHTS assay to identify small molecule antagonists of the vitamin D receptor (VDR) signaling pathway - cell viability counter screen (AID 743225); note: nearly all actives have a fitted effect of over 50% in size; note: potency is the fitted concentration of half-maximal effect
# Summary of the method: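 In this counter screen, VDR-bla HEK 293T cells receive test compound plus 3 nM final calcitriol for 16 h at 37C. Room-temperature steps of 2 h with the beta-lactamase substrate, then 30 min with CellTiter-Glo, precede the luminescence read.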
# [3] = qHTS assay to identify small molecule agonists of the endoplasmic reticulum stress response signaling pathway (AID 1159516; active = well fitted activation curve with a large enough effect in the signal ratio in the repeat runs, not every such curve was filed as active; the % refers to the signal ratio)
# Summary of the method: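 Using a HeLa line with an ESRE-driven beta-lactamase gene, agonist activity was measured by FRET substrate fluorescence (460 and 530 nm emission) after cells were treated with compounds for 5 hr at 37 C and 5% CO2.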
# [4] = qHTS assay to identify small molecule agonists of the endoplasmic reticulum stress response signaling pathway - cell viability counter screen (AID 1159517; calls by dose curve; note: nearly all actives have a fitted effect of over 50% in size; note: potency is the fitted concentration of half-maximal effect;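 for activity change, negative = cytotoxicity: HeLa cells carrying an ER stress response element beta-lactamase reporter; series mostly up to about 61 µM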)
# Summary of the method: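 ESRE-bla HeLa cells (1,500/well) were plated overnight at 37 C and exposed to compounds for 5 hr. After the 2 hr beta-lactamase substrate read, CellTiter-Glo went into the same wells, and luminescence was read after 30 min at room temperature.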
# [5] = qHTS assay to identify small molecule antagonists of the retinoid-related orphan receptor gamma (ROR-gamma) signaling pathway - cell viability counter screen (AID 1159520); note: nearly all actives have a fitted effect of over 50% in size; note: potency is the fitted concentration of half-maximal effect
# Summary of the method: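 Cytotoxicity was read from cellular ATP (CellTiter-Glo luminescence) after 16 hr at 37 C with 1 uM doxycycline induction. The inducer was added 2 hr after compound transfer to Tet-on ROR gamma CHO cells.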
# [6] = target: Nuclear receptor ROR-gamma (Homo sapiens) (UniProt P51449); assay: qHTS assay to identify small molecule antagonists of the retinoid-related orphan receptor gamma (ROR-gamma) signaling pathway (AID 1159521; note: nearly all actives have a fitted effect of over 50% in size; note: potency is the fitted concentration of half-maximal effect;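 for activity change, negative = inhibition: CHO cells with doxycycline inducible ROR-gamma driving an RORE luciferase reporter; top concentration of the series differs between compounds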)
# Summary of the method: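 Screening format: cell-based luciferase reporter in CHO cells with doxycycline-inducible RORγ. Compound pre-exposure lasts 2 h, doxycycline is 1 uM final, induction runs 16 h at 37 C, and ONE-Glo luminescence is read.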
# [7] = qHTS assay to identify small molecule agonists of the AP-1 signaling pathway - cell viability counter screen (AID 1159525; calls by dose curve; note: nearly all actives have a fitted effect of over 55% in size; note: potency is the fitted concentration of half-maximal effect)
# Summary of the method: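 Intracellular ATP by Cell Titer Glo luminescence (30 min, RT) in the same ME-180 AP-1-bla wells after the 5 h compound exposure at 37 °C. Normalised to tetra n-octyl ammonium bromide and DMSO controls.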
# [8] = qHTS assay to identify small molecule agonists of the AP-1 signaling pathway (AID 1159526; calls by dose curve)
# [9] = qHTS assay to identify small molecule agonists of the RXR signaling pathway - cell viability counter screen (AID 1159529); note: nearly all actives have a fitted effect of over 50% in size; note: potency is the fitted concentration of half-maximal effect;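 for activity change, negative = cytotoxicity: HEK 293T cells carrying an RXR-alpha UAS beta-lactamase reporter; series mostly up to about 77 µM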
# Summary of the method: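 Viability read-out for the RXR-alpha agonist qHTS: luminescent CellTiter-Glo signal after 30 min at RT. HEK 293T bla reporter cells, 2% charcoal-stripped FBS, 16 hr compound incubation; tetraoctyl ammonium bromide as cytotoxic control.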
# [10] = target: Retinoic acid receptor RXR-alpha (Homo sapiens) (UniProt P19793); assay: qHTS assay to identify small molecule agonists of the RXR signaling pathway (AID 1159527; calls by dose curve; note: nearly all actives have a fitted effect of over 35% in size)
# Sequence of Retinoic acid receptor RXR-alpha (Homo sapiens) (P19793 whole entry, looked up): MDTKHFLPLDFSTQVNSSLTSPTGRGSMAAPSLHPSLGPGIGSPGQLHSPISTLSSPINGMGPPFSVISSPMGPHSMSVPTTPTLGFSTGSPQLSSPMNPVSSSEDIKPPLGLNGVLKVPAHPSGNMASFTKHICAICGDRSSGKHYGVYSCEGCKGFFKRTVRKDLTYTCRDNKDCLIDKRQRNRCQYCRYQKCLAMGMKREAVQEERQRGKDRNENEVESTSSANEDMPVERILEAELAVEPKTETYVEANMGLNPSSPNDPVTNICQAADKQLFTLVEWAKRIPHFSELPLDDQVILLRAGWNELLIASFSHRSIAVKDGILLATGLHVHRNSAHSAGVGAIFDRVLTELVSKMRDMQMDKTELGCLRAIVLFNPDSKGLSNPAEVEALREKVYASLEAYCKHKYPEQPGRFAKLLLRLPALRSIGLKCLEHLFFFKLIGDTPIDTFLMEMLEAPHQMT
# Summary of the method: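 Fluorescence ratio readout (460 vs 530 nm) from GeneBLAzer RXR-alpha HEK 293T cells after 16 hr compound treatment; cells seeded 5 hr beforehand in low-serum, charcoal-stripped medium.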
structure (smiles),measurement,setting,value
CCN1CCN(c2cc(-c3ccc(F)cc3)c3c(n2)CCCCCC3)CC1,Potency,[1],inactive
same,Potency,[2],inactive
same,Potency,[3],inactive
same,Potency,[4],inactive
same,"activity, negative = cytotoxicity",[5],-5.78% [at 19 µM]
same,"activity change, negative = inhibition",[6],-6.23% [at 19 µM]
same,"viability change, negative = cytotoxic",[7],3.9% [at 15.8 µM]
same,activation,[8],6.74% [at 15.8 µM]
same,"activity change, negative = cytotoxicity",[9],-22.5% [at 15.8 µM]
NC1(c2ccc(-c3nc4ccn5c(=O)[nH]nc5c4cc3-c3ccccc3)cc2)CCC1,Potency,[2],21.3 µM (active)
same,Potency,[3],inactive
same,Potency,[4],inactive
same,Potency,[5],29.8 µM (active)
same,Potency,[6],0.596 µM (active)
same,Potency,[9],21.3 µM (active)
CCCCNc1c(C(=O)OCC)c(C)nc2c1cnn2CC,Potency,[1],inactive
same,Potency,[3],inactive
same,Potency,[4],inactive
same,Potency,[5],inactive
same,Potency,[6],inactive
same,Potency,[7],inactive
same,Potency,[8],inactive
same,Potency,[9],inactive
CC(=O)Oc1ccc(C2(c3ccc(OC(C)=O)cc3)Oc3ccccc3NC2=O)cc1,Potency,[1],inactive
same,Potency,[2],inactive
same,Potency,[3],inactive
same,Potency,[4],inactive
same,Potency,[5],inactive
same,Potency,[6],26.6 µM (active)
same,Potency,[8],inactive
same,Potency,[9],inactive
C/C=C/C=N/NC(=O)c1ccncc1,Potency,[2],inactive
same,Potency,[3],inactive
same,Potency,[4],inactive
same,Potency,[5],inactive
same,Potency,[6],inactive
same,Potency,[7],inactive
same,Potency,[9],inactive
ClC/C=C\CCl,Potency,[1],inactive
same,Potency,[2],inactive
same,Potency,[3],inactive
same,Potency,[4],inactive
same,Potency,[5],inactive
same,Potency,[7],inactive
same,Potency,[8],inactive
same,Potency,[10],inactive
same,Potency,[9],inactive
CC(C(O)c1ccccc1)N(C)CCOC(c1ccccc1)c1ccccc1 (stereo unspecified),Potency,[3],inactive
same,Potency,[4],inactive
CCCCCCCCCCCC(=O)N(CC)CC,Potency,[2],inactive
same,Potency,[3],inactive
same,Potency,[4],inactive
same,Potency,[5],inactive
same,Potency,[6],inactive
same,Potency,[7],inactive
same,Potency,[9],inactive
CCCCOc1ccc(C(=O)CCN2CCCCC2)cc1,Potency,[3],inactive
same,Potency,[4],inactive
same,Potency,[5],26.6 µM (active)
same,Potency,[7],inactive
same,Potency,[8],inactive
C(=C/c1ccccc1)/c1ccccc1,Potency,[1],inactive
same,Potency,[2],inactive
same,Potency,[3],inactive
same,Potency,[5],inactive
same,Potency,[6],inactive
same,Potency,[7],inactive
same,Potency,[8],inactive
same,Potency,[10],inactive
same,Potency,[9],inactive
O=C(O)c1cccc(Cl)n1,Potency,[1],24.5 µM (active)
same,Potency,[3],inactive
same,Potency,[4],inactive
same,Potency,[5],inactive
same,Potency,[7],inactive
same,Potency,[8],inactive
same,Potency,[9],inactive
Cc1ccc(N)cc1O,Potency,[3],inactive
same,Potency,[5],inactive
same,Potency,[6],inactive
same,Potency,[7],38.9 µM (active)
O=C1OC(OC(=O)c2cccnc2Nc2cccc(C(F)(F)F)c2)c2ccccc21 (stereo unspecified),Potency,[1],inactive
same,Potency,[2],inactive
same,Potency,[3],inactive
same,Potency,[4],inactive
same,Potency,[5],inactive
same,Potency,[7],inactive
same,Potency,[9],inactive
CC(NCCC(c1ccccc1)c1ccccc1)c1ccccc1 (stereo unspecified),Potency,[1],23.7 µM (active)
same,Potency,[3],inactive
same,Potency,[4],inactive
same,Potency,[6],29.8 µM (active)
same,Potency,[7],inactive
CC(CN(C)C)CN1c2ccccc2CCc2ccccc21 (stereo unspecified),Potency,[2],inactive
same,Potency,[3],inactive
same,Potency,[4],inactive
same,Potency,[5],inactive
same,Potency,[9],9.52 µM (active)
C=CC(=C)CCC=C(C)C,Potency,[1],54.9 µM (active)
same,Potency,[3],inactive
same,Potency,[4],inactive
same,Potency,[5],inactive
same,Potency,[7],inactive
same,Potency,[9],inactive
CCC(=O)OCCc1ccccc1,Potency,[2],inactive
same,Potency,[3],inactive
same,Potency,[4],inactive
same,Potency,[5],inactive
same,Potency,[7],inactive
same,Potency,[9],inactive
C=CC(=O)OCCC#N,Potency,[1],inactive
same,Potency,[2],inactive
same,Potency,[3],inactive
same,Potency,[4],inactive
same,Potency,[7],inactive
same,Potency,[9],inactive
NC(=O)C(=O)N/N=C/c1ccc([N+](=O)[O-])o1,Potency,[2],inactive
same,Potency,[3],inactive
same,Potency,[4],inactive
same,Potency,[6],inactive
same,Potency,[9],inactive
O=S(=O)(O)CCCN1CCOCC1,Potency,[2],inactive
same,Potency,[3],inactive
same,Potency,[4],inactive
same,Potency,[5],inactive
same,Potency,[7],inactive
same,Potency,[8],inactive
same,Potency,[10],inactive
same,Potency,[9],inactive
CC(C)=C1CC[C@@H](C)CC1=O,Potency,[1],inactive
same,Potency,[2],inactive
same,Potency,[3],inactive
same,Potency,[5],inactive
same,Potency,[6],inactive
same,Potency,[7],inactive
same,Potency,[8],inactive
same,Potency,[10],inactive
same,Potency,[9],inactive
CCO[Si](CCCSSSSCCC[Si](OCC)(OCC)OCC)(OCC)OCC,Potency,[3],inactive
same,Potency,[4],inactive
same,Potency,[5],inactive
same,Potency,[7],24.6 µM (active)
same,Potency,[9],21.9 µM (active)
CCCCCCCC/C=C\CCCCCCCC(=O)N(C)CC(=O)O,Potency,[1],49 µM (active)
same,Potency,[3],inactive
same,Potency,[4],54.9 µM (active)
same,Potency,[6],inactive
same,Potency,[7],30.9 µM (active)
NCCCC(O)(P(=O)(O)O)P(=O)(O)O,Potency,[2],inactive
same,Potency,[3],inactive
same,Potency,[4],inactive
same,Potency,[5],inactive
same,Potency,[7],inactive
same,Potency,[8],inactive
same,Potency,[9],inactive
C[Si](C)(C)Cl,Potency,[1],inactive
same,Potency,[3],inactive
same,Potency,[5],inactive
same,Potency,[6],inactive
same,Potency,[7],inactive
same,Potency,[8],inactive
same,Potency,[10],inactive
same,Potency,[9],inactive
CCCCN(CCCC)CCC(O)c1cc2c(Cl)cc(Cl)cc2c2cc(C(F)(F)F)ccc12 (stereo unspecified),Potency,[3],inactive
same,Potency,[4],inactive
same,Potency,[6],29.8 µM (active)
same,Potency,[7],inactive
same,Potency,[9],23.9 µM (active)
CC(C)N=C(N)/N=C(\N)Nc1ccc(Cl)cc1,Potency,[1],inactive
same,Potency,[2],inactive
same,Potency,[3],inactive
same,Potency,[4],inactive
same,Potency,[5],inactive
same,Potency,[7],inactive
same,Potency,[8],inactive
same,Potency,[9],inactive
